# Screening data as filed in PubChem BioAssay.
# Pf Dd2 inh: blocks in vitro growth of P. falciparum Dd2; P. falciparum Dd2 growth, SYBR Green, 72 h; Potency, µM (highest dose often 28.9 µM), without a hit: at the highest dose activity, negative = inhibition, hits mostly inhibitors; actives 4.3% (n = 120,000); AID 1347417; active = well fitted inhibition curve with a large enough effect;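 note: plate controls were DMSO vehicle for no effect and reference drug for full effect; nearly all actives have a fitted effect of over 65% in size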
#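 Infected erythrocytes (Dd2, 0.3% parasitemia, 2.5% hematocrit final) are added to compound in RPMI-1640/Albumax II medium, grown 72 h at 37C in low oxygen, then lysed with saponin/Triton-X containing SYBR Green and read by fluorescence.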
# The depositor's hits bear a star; i = inactive; [ ] = another dose, or the depositor's remark. The full list was thinned out, with hits kept by preference. Potency is the fitted concentration of half-maximal effect.
SMILES,Pf Dd2 inh
COC(=O)c1ccc2c(=O)n(CCCCCC(=O)N3CCN(c4cc(Cl)ccc4C)CC3)c(=O)[nH]c2c1,10µM*
CCc1ccc(N2CC(c3noc(-c4cccc(OC)c4OC)n3)CC2=O)cc1 (configuration not stated),-4%
O=C(c1ccc(Cl)cc1)N1CC(c2nnc(-c3ccncc3)o2)C2(CCOCC2)C1 (configuration not stated),i
CC(=O)c1ccc(NC(=O)Cn2c(-n3nc(C)cc3C)nc(C)cc2=O)cc1,i
CC(=O)N1CCN(c2nc3c(s2)CC(C(=O)NCCC2CCN(C)CC2)CC3)CC1 (configuration not stated),-6%
CC1=C(C(=O)OC(C)(C)C)C(c2ccccc2)N2C(CC(=O)N3CCCC3)=CSC2=N1 (configuration not stated),-17%
CCCC(=O)N1Cc2ccccc2CC2(CCN(C)C2)C1 (configuration not stated),11µM*
COc1ccc(Cl)cc1-c1ccc2c(c1)C(=O)N1CC[C@H](NC(=O)c3cccs3)[C@H]1C(=O)N2,7.9µM*
O=C1CC(NS(=O)(=O)N2CCCC2)CN1Cc1ccc(F)cc1 (configuration not stated),-13%
CCOc1ccccc1NC(=O)NC1CCN(C(=O)N2CC3CC(C2)[C@H]2CCCC(=O)N2C3)CC1 (some centres not stated),i
O=C(CC1CCCC1)NCCc1noc(Cc2ccccc2)n1,37%
Cc1noc(C)c1S(=O)(=O)N1C[C@@H](Oc2cccnc2)C[C@H]1C(=O)N1CCOCC1,25%
CC(C)CNC(=O)C1CCc2ncc(-c3ccsc3)n2C1 (configuration not stated),i
COc1ccccc1-c1ccnc(N[C@H]2CO[C@H]3[C@@H]2OC[C@@H]3NS(=O)(=O)c2cccs2)n1,-16%
c1ccc(-c2cc3c(cn2)CN(Cc2c[nH]c4ccccc24)CCN3)cc1,7.9µM*
CCOc1ccccc1N1CC(c2nc3ccccc3n2CCOc2ccc(C(C)(C)C)cc2)CC1=O (configuration not stated),-24%
Cc1ncc2c(c1CNC(=O)c1ccccc1-c1nn[nH]n1)CCNC2,-3%
O=C(CCc1ccccc1)N1C[C@@H](CO)[C@H](c2ccncc2)C1,2%
NC(=O)NCc1cn(C2CCN(Cc3ccc4occc4c3)CC2)nn1,-4%
Cc1ccc(CNC(=O)c2nnn3cc(-c4ccc(F)cc4)[nH]c(=O)c23)cc1,-4%
CCOC(=O)C1=C(C)N=C2SC=C(CC(=O)NC(C)CC)N2C1c1cccc([N+](=O)[O-])c1 (configuration not stated),i
CCn1cc(-c2ccccc2)cc1C(=O)NC1CCCC1,i
Cc1cccc(OC[C@H]2C[C@@H](N(C)C)[C@H](O)[C@@H]2O)n1,-13%[44.1 µM]
Cc1ccccc1S(=O)(=O)N1CCCC(CCC(=O)NCc2ccc(F)cc2)C1 (configuration not stated),-8%
COc1ccccc1-c1[nH]ncc1CN1CCC2(CC1)CC(O)CCO2 (configuration not stated),44%
SMILES,Pf Dd2 inh
Fc1cccc(-c2cnc([C@@H]3COCCN3Cc3cnc[nH]3)[nH]2)c1,-20%[44.1 µM]
Fc1ccc(-c2ccc(CNCCSc3nnnn3-c3ccccc3)o2)cc1Cl,46%
Cc1ccccc1OCc1ccc(-c2nc(C#N)c(NCc3cccnc3)o2)o1,-24%
COC(=O)c1c(NC(=O)c2ccc(S(=O)(=O)N3CCC(C)CC3)cc2)sc2c1CCN(C)C2,i
CCc1noc(-c2cn(C3CCCN(C(=O)c4cc(C)cc(C)c4)C3)nn2)n1 (configuration not stated),i
COc1ccccc1-c1cc(C(=O)N2CCCC2)nc2c1cnn2C,18%
CCC1=C(C(=O)OC)C(c2cccc(C)c2)N2C(CC(=O)Nc3ccc(OC)cc3)=CSC2=N1 (configuration not stated),3.2µM*
C[S+](=O)([O-])Nc1cccc(Nc2cnc3ccc(-c4cccc(CO)c4)nn23)c1,-2%[44.1 µM]
COCCCNC(=O)c1ccc2c(c1)N(Cc1ccccc1F)C(=O)c1ccccc1S2=O (configuration not stated),i
Cc1cnc(CC2CCCNC2)n1Cc1ccc(F)cc1 (configuration not stated),-26%
CCc1ccc2nc(N3CCN(C(=O)c4ccco4)CC3)sc2c1,i
COc1ccc(C(=O)N2CCN(C(=O)N3CC4CC(C3)[C@H]3CCCC(=O)N3C4)CC2)cn1 (some centres not stated),-17%
O=C(CC1CCOCC1)NCc1ccc(F)cc1,-15%
COc1ccc(NC(=O)CSc2cc(-c3ccccc3)nc(C)n2)cc1,20%
COc1ccc(-c2nc(C3CC3)nc3c2CCN(C(=O)c2ccc4c(c2)OCO4)CC3)cc1,11µM*
O=C(c1ccncc1)N1CC2CCC(C1)N2Cc1ccc(-c2cccs2)cc1,-5%
COc1cccc(-c2cccc(-c3nc(C4CCOCC4)nn3CCO)c2)c1,-7%
CCCCNC(=O)c1nnn2c1COC(c1ccc(F)cc1)C2 (configuration not stated),-2%
COCCN1C(=O)CC[C@]2(C(=O)NCc3ccc(C)cc3)CCCC[C@@H]12,-5%
Cc1noc(-c2ccn3c(CNC(=O)c4cc(Cl)ccc4F)nnc3c2)n1,13%
O=C(Nc1ccc(OC(F)(F)F)cc1)C1CCCN(S(=O)(=O)c2cccc3nonc23)C1 (configuration not stated),50%
COCCN1CCCCCC(O)c2cc(C(=O)Nc3cc(C)ccc3OC)ccc21 (configuration not stated),-1%
COC(=O)c1ccc(Cn2c(SCc3ccccc3F)nc3ccncc32)cc1,-17%
O=C(c1ccc(Cl)cc1)N1CC2(CCCN2Cc2cccnc2)Cc2ccccc21 (configuration not stated),10µM*
Cc1ccc(OCc2nc(C3CCCN3)no2)cc1 (configuration not stated),-9%
SMILES,Pf Dd2 inh
CCN(CC)Cc1nc(C2(O)CCN(C3COC3)CC2)cs1,20%[44.1 µM]
O=C(NC1CCCCCC1)c1ccc2c(c1)sc1nc(-c3ccccc3)cn12,10µM*
CCOc1ccc(NC(=O)c2c(NC(=O)c3ccccc3F)sc3c2CCC3)cc1,i
COc1ccccc1N=c1scc(-c2ccc(S(=O)(=O)N3CCCC3)cc2)n1C,10µM*
COc1ccc(Cl)cc1S(=O)(=O)N1CCN(C(=O)c2cc(-c3ccc(Br)cc3)n[nH]2)CC1,10µM*
Cn1c(C(=O)NC2CCN(Cc3ccccc3)CC2)cc2c1CCN(Cc1ccccc1)C2,-19%
CCN1CCN(C(=O)c2cnn(-c3ccc(F)cc3F)c2C2CCN(C(=O)OC(C)(C)C)CC2)CC1,-6%
O=C(O)CCC(=O)N1CCCC2(Cc3ccccc3N(C(=O)c3ccc(Cl)cc3)C2)C1 (configuration not stated),i
Cn1ccnc1CN1C(=O)NC2(CCNCC2)C1=O,2%
Cc1cccc(OCC(=O)NC2CCc3nn(CC4CC4)c(=O)n3CC2)c1 (configuration not stated),-16%
Cc1ccccc1-c1cnc2[nH]cc(CC(=O)NCc3cccnc3)c2c1,-15%[44.1 µM]
c1csc(-c2nc3nccc(-c4ccncc4)n3n2)c1,-13%
CN(C)CCN(C)CC[C@H]1CN(C(=O)Cc2ccccc2)CC[C@H]1CC(=O)O,0%[44.1 µM]
CCOc1ccc(CN2CCc3nc(N4CCN(c5ncccn5)CC4)ncc3C2)cc1OC,7.9µM*
Cc1cccc(OCC2(CNC(=O)N3CCOCC3)C[C@@H](O)[C@@H](O)C2)n1 (some centres not stated),-8%[44.1 µM]
